Bioassay records: PubChem BioAssay, several laboratories
M1 agonist: agonists of M1 muscarinic receptor; B-score at 10 µM; actives 3% (n = 64,000); CHO-M1 cells, Fluo-4 calcium fluorescence, agonist mode; hits give high values; AID 626;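 active = fluorescence rise, raw or as B-score row- and column-corrected plate score, outside the 99.7% band of its plate's samples, either direction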
M1 antag: blocks the rat M1 muscarinic receptor response to acetylcholine | P08482 | CHO-M1 cells, Fluo-4 calcium, ACh EC80 antagonist mode; hits give low values | B-score at 10 µM | actives 3.4% (n = 64,000) | AID 628;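 active = calcium fluorescence response, raw or row-and-column corrected B-score, differing from the plate sample mean either way at a set confidence level, mostly lower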
Abs 340nm: absorbance at 340 nm. AID 708. fold change at 10 µM. 65,000 tested, under 10 active. compound absorbance at 340 nm, fold over control;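 active = at 10 µM dose, initial 340 nm absorbance at least 2 fold that of control wells; inactive = change under 2 fold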;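 note: initial absorbance extrapolated from kinetic A340 decline of NADH oxidation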
WNV NS2B-NS3 inh: inhibitors of West Nile virus NS2B-NS3 protease; actives 0.18% (n = 65,000); WNV NS2B-NS3 protease, fluorogenic substrate Ex360/Em465; hits give low values; z-score (no concentration beside the values); P06935; AID 577; in the data active = z-score below about -3
BAP1 inh: blocks human BAP1 ubiquitin-AMC hydrolysis; calls only at 20 µM; Q92560; actives 0.48% (n = 72,000); recombinant BAP1, Ub-AMC hydrolysis fluorescence kinetic; hits give low values;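 active = activity remaining at or below 50% of control, provided the compound also passes the data quality filters; inactive = the rest, including low values that fail the filters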;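 note: 100% = DMSO wells rate and 0% = substrate alone blank rate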
Target sequence (Q92560 whole entry, looked up): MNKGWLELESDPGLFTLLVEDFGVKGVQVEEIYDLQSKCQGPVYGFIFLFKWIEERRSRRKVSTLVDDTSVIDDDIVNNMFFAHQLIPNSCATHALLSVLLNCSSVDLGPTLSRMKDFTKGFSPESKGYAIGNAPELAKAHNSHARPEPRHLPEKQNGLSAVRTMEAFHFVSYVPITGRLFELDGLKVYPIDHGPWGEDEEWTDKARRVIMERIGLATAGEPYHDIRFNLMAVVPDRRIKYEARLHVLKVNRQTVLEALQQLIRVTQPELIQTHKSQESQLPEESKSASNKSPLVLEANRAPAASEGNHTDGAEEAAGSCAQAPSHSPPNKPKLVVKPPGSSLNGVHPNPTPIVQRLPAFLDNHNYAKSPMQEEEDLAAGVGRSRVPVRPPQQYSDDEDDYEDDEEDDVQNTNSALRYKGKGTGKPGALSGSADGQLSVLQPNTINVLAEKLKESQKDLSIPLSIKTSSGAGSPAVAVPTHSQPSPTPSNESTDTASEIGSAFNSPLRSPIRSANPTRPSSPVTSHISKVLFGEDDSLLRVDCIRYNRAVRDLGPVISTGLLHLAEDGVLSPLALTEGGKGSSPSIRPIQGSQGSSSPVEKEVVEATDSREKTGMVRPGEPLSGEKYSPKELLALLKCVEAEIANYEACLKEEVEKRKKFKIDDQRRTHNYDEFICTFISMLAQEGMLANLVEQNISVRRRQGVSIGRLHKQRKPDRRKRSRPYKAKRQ
Fluor 339 460: intrinsic fluorescence of library compounds, ex339/em460 – biochemical, MLSMR library, data from DPM-DC assay, artefact control, profiling panel; compound autofluorescence, ex339/em460 nm, NADH buffer; hits give high values; 1 = no-compound wells, NADH background; fluorescence fold increase at 10 µM; actives 5.5% (n = 65,000);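 active = at 10 µM, mean starting fluorescence two-fold or more over control wells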;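 note: signal is the first read of a kinetic run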
M1 antag conf: confirmation of rat M1 muscarinic receptor antagonists. shares compounds with M1 antag. CHO-M1 cells, Fluo-4 calcium, ACh EC80 antagonism; hits give low values. calcium response (max-min fluorescence) at 10 µM. actives 43% (n = 1,700). AID 677;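 active = calcium response below the same-plate mean of wells given acetylcholine alone at its 80%-effect dose, minus 3 SD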;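 note: raw fluorescence intensity difference in arbitrary instrument units and not normalized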
mGluR4 antag: acts on human mGluR4 in M1 antagonist selectivity test; shares compounds with M1 antag; CHO-mGluR4 calcium flux, Fluo-4 fluorescence, glutamate EC80; hits give low values; fluorescence response (max-min) at 10 µM; actives 0.9% (n = 1,700);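 active = fluorescence response below the plate's average for near-maximal glutamate wells, less 3 SD of those wells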;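 note: raw unnormalized fluorescence span taken in the window right after glutamate addition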
* = called active by the depositor; i = inactive; . = not tested or not shown. This is a sample that favours compounds with a hit; in the whole collection about 9.7% have one here.

SMILES	M1 agonist	M1 antag	Abs 340nm	WNV NS2B-NS3 inh	BAP1 inh	Fluor 339 460	M1 antag conf	mGluR4 antag
COc1ccc2nc(NC(=O)c3ccc(C#N)cc3)sc2c1	.	.	.	.	i	.	.	.
Oc1c(CN2CCN(c3ccccn3)CC2)cc(Cl)c2cccnc12	-3.1	-1.9*	0.99	3.5	.	1.1	577	271
CCCCN(CC)CCCNC(=O)c1cc2cc3ccc(OC)cc3nc2o1	0.78	-4.7*	1.1	6.3	.	5.1*	587	269
O=C(NCc1ccco1)C1CCN(c2nnc(-n3cccc3)s2)CC1	0.46	-0.39	1.1	-1	i	0.99	.	.
CCOC(=O)Cn1c(=NC(=O)CSC(C)=O)sc2cc(OC)ccc21	-1	0	1.1	-1.1	.	1.4	.	.
Cc1oc(-c2ccc(Cl)cc2)[n+]([O-])c1C	-0.88	-1.6*	1	0.55	i	1.1	527	233
Cc1ccc(OCc2nc(C#N)c(NCCCn3ccnc3)o2)cc1	-0.066	-1.5	0.99	1.8	i	0.96	.	.
Cc1nc(NCc2ccco2)[nH]c(=O)c1CCC(C)C	0.95	-2.4*	1	-0.97	i	1.1	619	289
CCOc1ccc(-c2n[nH]c(C(F)(F)F)c2-c2ccccc2)c(O)c1C	.	.	.	.	i	.	.	.
COCc1cc(C)nc(SCC(=O)Nc2cccc3cccnc23)c1C#N	0.42	-3.9*	1.1	-0.86	i	1.2	643	215
O=C1CC(Cc2ccccc2)C(=O)N1CCCn1ccnc1 (stereo not given)	0.55	-2.8*	1.1	-0.42	i	0.68	614	186
N#Cc1nc(COc2ccccc2)oc1N1CCN(Cc2ccccc2)CC1	0.47	-0.34	1	-0.27	i	1.2	.	.
CC(Cl)=CCSc1nc2c(c(=O)[nH]c(=O)n2C)n1Cc1cccc(Br)c1	.	.	.	.	i	.	.	.
CCc1c(C(=O)NC2CCCC2)csc1C	2	-2.2*	1	-0.67	i	1.1	653	190
Cc1cccn2c(=O)c3cc(C(N)=S)c(=N)n(CCCOC(C)C)c3nc12	2	-3.3*	1	-0.35	i	2*	560	211
CC(NC(=O)Nc1nnc(C(F)(F)F)s1)(C(F)(F)F)C(F)(F)F	4.1	-1.3*	1	0.41	i	1.1	513*	290
O=C(Nc1ccc(-c2nc3ccccc3s2)c(O)c1)c1cc(=O)c2ccccc2o1	.	.	.	.	i	.	.	.
O=C(CC(c1ccccc1O)N1CCCCC1)N1CCCCC1 (stereo not given)	1	-17*	1	-0.33	.	1.1	84*	242
Cn1c(C(=O)NCCN2CCOCC2)cc2c(=O)n(C)c3ccccc3c21	0.095	0.4	1.1	-0.57	i	1.4	.	.
COc1cc(C(=O)N(Cc2cc3ccccc3[nH]c2=O)CC2CCCO2)cc(OC)c1OC (stereo not given)	.	.	1	1.2	i	1.3	.	.
Cc1cc(N2CCOCC2)nc2ccc(NC(=O)CCC(=O)N3CCCCC3)cc12	-0.0012	-2.6*	1	-0.18	i	4.7*	524	170
CCOC(=O)Nc1ccc2c(c1)N(C(=O)OCCN(C)C)c1ccccc1CC2	3.4	-3.3*	0.98	0.95	i	1	294*	220
O=C(Nc1cccc(-c2nc3ccccc3o2)c1)c1cccc(I)c1	.	.	.	.	i	.	.	.
CN(C(=O)c1cc2sccc2n1C)C1CCCCC1	0.75	-3.2*	0.98	0.9	i	1	628	236
C=CCn1c(SCc2nc3ccccc3[nH]2)nnc1-c1ccncc1	-0.45	-16*	1.1	0.87	i	1.4	643	243
O=C(C1CCCO1)N1CCN(c2c3c(nc4cc(-c5ccc(F)cc5)nn24)CCC3)CC1 (stereo not given)	1.2	-3.6*	1	0.21	i	1.7	661	243
CCc1ccc(CN(C)CCc2ccccn2)cc1	0.34	-7.3*	1	-0.2	i	1	357*	208
